Laboratory results as given in PubChem BioAssay AID1159580 (chemical genetic matrix, 2015).
“And” between values parts separate entries of the source, which are not always exact repeats. Equal entries are not always repeated. Out of some 5,500 compounds screened, about 2,000 (36%) were called active. Not shown: some 18% with an inconclusive outcome. No stated cut-off is given here; in the data, active means normalized growth mostly below about 0.91 (no sharp cut-off); inconclusive means no clear call, values can overlap the other calls; inactive means mostly above about 0.92. The list shows a part of the results.

Assay: chemical genetic growth profiling, strain panel (AID 1159580);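 further: tested at 20 µM; growth read once vehicle control cultures reached saturation at 30 °C; 1 = growth at the plate median or of vehicle wells; lower values mean less growth of the strain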
Details: S. cerevisiae deletion strains, growth OD
[1] = locus YBR229C, strain ROT2, active compounds read low
[2] = locus YDL101C, strain DUN1, active compounds read low
[3] = locus YDR150W, strain NUM1, active compounds read low
[4] = locus YEL061C, strain CIN8, active compounds read low
[5] = locus YGR078C, strain PAC10, active compounds read low
[6] = locus YHR030C, strain SLT2, active compounds read low
[7] = locus YJR043C, strain POL32, active compounds read low
[8] = locus YLR039C, strain RIC1, active compounds read low
[9] = locus YLR262C, strain YPT6, active compounds read low
[10] = locus YNL153C, strain GIM3, active compounds read low
[11] = locus YNL322C, strain KRE1, active compounds read low

Measured: normalized growth

Nc1ccccc1C(=O)NCCc1ccc(Cl)cc1
active: locus YJL187C, strain SWE1, active compounds read low 0.928 | locus YJR075W, strain HOC1, active compounds read low 0.888
inactive: locus YAL013W, strain DEP1, active compounds read low 0.979 | [1] 0.949 | [2] 0.987 | locus YDL134C, strain PPH21, active compounds read low 0.949 | [3] 0.916 | [4] 0.956 | [5] 0.97 | [6] 0.773 | locus YHR087W, strain rtc3, active compounds read low 0.927 | [7] 0.964 | locus YKL190W, strain CNB1, active compounds read low 0.947 | [8] 0.969 | locus YLR058C, strain SHM2 (second series), active compounds read low 0.961 | locus YLR085C, strain ARP6, active compounds read low 0.832 | [9] 0.908 | locus YML094W, strain GIM5, active compounds read low 0.938 | locus YMR219W, strain ESC1, active compounds read low 0.962 | locus YMR263W, strain SAP30, active compounds read low 0.997 | locus YNL128W, strain TEP1, active compounds read low 0.993 | [10] 0.974 | locus YNL298W, strain CLA4 (second series), active compounds read low 0.939 | [11] 0.963 | locus YNR030W, strain Alg12, active compounds read low 0.942 | locus YPL055C, strain LGE1, active compounds read low 1.08 | locus YPL241C, strain CIN2, active compounds read low 0.902 | locus YPR135W, strain CTF4, active compounds read low 0.767

C[N+]1(C)CCCC(OC(=O)C(O)(c2ccccc2)c2ccccc2)C1 (stereo not given)
inactive: locus YBR021W, strain FUR4, active compounds read low 1.01 | [1] 1.01 | locus YCL029C, strain bik1, active compounds read low 0.988 | locus YDL035C, strain GPR1, active compounds read low 1.02 | locus YDL074C, strain BRE1, active compounds read low 1.01 | [2] 0.999 | locus YDL185W, strain tfp1, active compounds read low 0.961 | locus YDL192W, strain arf1, active compounds read low 0.983 | locus YDR101C, strain arx1, active compounds read low 1 | [3] 1 | locus YDR162C, strain NBP2, active compounds read low 1.01 | locus YDR318W, strain mcm21, active compounds read low 0.976 | locus YDR388W, active compounds read low 0.997 | locus YDR502C, strain sam2, active compounds read low 0.989 | [4] 0.999 | locus YER110C, active compounds read low 0.968 | locus YER155C, strain BEM2, active compounds read low 1 | locus YER167W, strain BCK2, active compounds read low 0.995 | locus YGL078C, strain dbp3, active compounds read low 0.976 | locus YGL086W, strain mad1, active compounds read low 1.02 | locus YGL248W, strain PDE1, active compounds read low 1 | [5] 1 | locus YGR135W, strain pre9, active compounds read low 0.937 | locus YGR252W, strain gcn5, active compounds read low 0.936 | [6] 1 and 1.03 | locus YHR079C, strain IRE1 (second series), active compounds read low 0.982 | locus YHR079C, strain IRE1, active compounds read low 1.02 | locus YHR094C, strain hxt1, active compounds read low 0.996 | locus YHR129C, strain ARP1, active compounds read low 1 | locus YHR200W, strain rpn10, active compounds read low 0.975 | locus YIL066C, strain RNR3, active compounds read low 1.01 | locus YIL073C, strain SPO22, active compounds read low 0.937 | locus YIL125W, strain kgd1, active compounds read low 0.997 | locus YIR030C, strain dcg1, active compounds read low 0.978 | locus YJL095W, strain BCK1, active compounds read low 0.969 and 1.02 | locus YJL134W, strain LCB3, active compounds read low 1 | locus YJL168C, strain set2, active compounds read low 0.998 | locus YJL187C, strain SWE1 (second series), active compounds read low 1.01 | [7] 1.03 | locus YJR066W, strain TOR1, active compounds read low 0.986 | locus YKL009W, strain mrt4, active compounds read low 1 | locus YKL068W, active compounds read low 0.991 | locus YKL085W, strain MDH1 (second series), active compounds read low 0.97 | locus YKL085W, strain MDH1, active compounds read low 0.97 | locus YKR001C, strain vps1, active compounds read low 0.99 | [8] 0.94 | locus YLR058C, strain SHM2, active compounds read low 0.998 | locus YLR102C, strain apc9, active compounds read low 0.982 | locus YLR113W, strain HOG1, active compounds read low 1.02 | [9] 0.979 | locus YLR268W, strain sec22, active compounds read low 0.996 | locus YLR330W, strain CHS5, active compounds read low 0.994 | locus YLR342W, strain FKS1 (second series), active compounds read low 1.01 | locus YLR371W, strain rom2, active compounds read low 0.985 | locus YLR418C, strain cdc73, active compounds read low 0.969 | locus YML016C, strain PPZ1, active compounds read low 1 | locus YML032C, strain rad52, active compounds read low 0.996 | locus YML124C, strain tub3, active compounds read low 0.991 | locus YMR078C, strain ctf18, active compounds read low 0.97 | locus YMR223W, strain ubp8, active compounds read low 0.951 | locus YMR307W, strain GAS1, active compounds read low 1.03 | locus YNL067W, strain RPL9B, active compounds read low 0.997 | [10] 1 | locus YNL183C, strain NPR1, active compounds read low 0.983 | locus YNL233W, strain BNI4, active compounds read low 0.997 | locus YNL250W, strain rad50, active compounds read low 0.962 | locus YNL271C, strain bni1, active compounds read low 0.981 | locus YNL298W, strain CLA4, active compounds read low 0.968 | locus YNL307C, strain MCK1, active compounds read low 0.981 | [11] 0.99 | locus YNR052C, strain pop2, active compounds read low 0.975 | locus YOL006C, strain TOP1, active compounds read low 0.969 | locus YOL012C, strain htz1 0.94 | locus YOL147C, strain pex11, active compounds read low 0.993 | locus YOR061W, strain CKA2, active compounds read low 0.999 | locus YOR069W, strain VPS5, active compounds read low 1 | locus YOR136W, strain idh2, active compounds read low 0.996 | locus YOR144C, strain elg1, active compounds read low 0.993 | locus YOR184W, strain ser1, active compounds read low 0.981 | locus YOR231W, strain MKK1, active compounds read low 1.02 | locus YOR316C, strain cot1, active compounds read low 0.983 | locus YPL256C, strain CLN2, active compounds read low 1.03 | locus YPR119W, strain clb2, active compounds read low 0.979 | locus YPR141C, strain kar3, active compounds read low 0.983 | locus YPR163C, strain tif3, active compounds read low 0.984 | locus YPR167C, strain met16, active compounds read low 0.987 | strain wtn01, active compounds read low 0.975
